Data taken from the supplement of paper PMC13380429.

Test system: Vero E6 infected with SARS-CoV-2
Assay: inhibition of SARS-CoV-2 cytopathic effect; higher = more antiviral protection, active = above 15
Details: 48 h

Measured: inhibition of SARS-CoV-2 cytopathic effect

C[n+]1c2cc(N)ccc2cc2ccc(N)cc21 [acriflavinium]
inactive: 1 nM -3.77% | 8.33 nM -2.4% | 100 nM -2.84% | 833.33 nM -0.42% | 10000 nM -5.69%

N[C@@H](CC(=O)N1CCn2c(nnc2C(F)(F)F)C1)Cc1cc(F)c(F)cc1F [sitagliptin]
inactive: 1 nM -0.24% | 8.33 nM 1.03% | 100 nM 2.43% | 833.33 nM 3.7% | 10000 nM 1%

CCO[C@@H]1OC(=O)C[C@@H]1NC(=O)[C@@H]1CCCN1C(=O)[C@@H](NC(=O)c1ccc(N)c(Cl)c1)C(C)(C)C
inactive: 1 nM -2.56% | 8.33 nM -1.09% | 100 nM 0.58% | 833.33 nM 0.04% | 10000 nM -2.79%

NC(=O)c1ncn([C@@H]2O[C@H](CO)[C@@H](O)[C@H]2O)c1O [mizoribine]
inactive: 1 nM -1.24% | 8.33 nM -0.82% | 100 nM 0.9% | 833.33 nM 0.29% | 10000 nM -1.77%

CC(C)N1Cc2cc(S(C)(=O)=O)ccc2N(CCN2CC=C(c3c[nH]c4cc(F)ccc34)CC2)S1(=O)=O
inactive: 1 nM -0.02% | 8.33 nM 5.05% | 100 nM 2.58% | 833.33 nM 1.15% | 10000 nM 4%

CC(=O)N1CCN(c2ccc(OC[C@@H]3CO[C@@](Cn4ccnc4)(c4ccc(Cl)cc4Cl)O3)cc2)CC1 (racemic) [ketoconazole]
inactive: 1 nM -0.87% | 8.33 nM -0.69% | 100 nM -1.88% | 833.33 nM 0.35% | 10000 nM 1.61%

O=C(O)/C=C/c1ccc(O)c(O)c1 [caffeic-acid]
inactive: 1 nM 2.05% | 8.33 nM -0.05% | 100 nM 0.87% | 833.33 nM -0.22% | 10000 nM -4.36%

Cc1cc(C)c(CNC(=O)c2cc(-c3ccc(N4CCN(C)CC4)nc3)cc3c2c(C)cn3C(C)C)c(=O)[nH]1
inactive: 1 nM -3.53% | 8.33 nM -2.54% | 100 nM -3.49% | 833.33 nM -2.29% | 10000 nM -3.02%

NC(=O)C(c1ccccc1)(c1ccc(F)cc1)c1ccc(F)cc1 [senicapoc]
inactive: 1 nM -2.77% | 8.33 nM -1.48% | 100 nM -2.37% | 833.33 nM 0.14% | 10000 nM -0.54%

CCC1=C[C@@H]2CN3CCc4c([nH]c5ccccc45)[C@@](C(=O)OC)(C2)[C@@H]13 [catharanthine]
inactive: 1 nM 0.42% | 8.33 nM 0.35% | 100 nM 0.47% | 833.33 nM 0.93% | 10000 nM 2.81%

CCOC(=O)/C=C(C)/C=C/C=C(C)/C=C/c1c(C)cc(OC)c(C)c1C [etretinate]
inactive: 1 nM -2.16% | 8.33 nM 0.11% | 100 nM 0.84% | 833.33 nM 2.68% | 10000 nM 3.85%

Cc1cccc(Cc2c[nH]cn2)c1C [detomidine]
inactive: 1 nM -2.36% | 8.33 nM -0.01% | 100 nM 1.67% | 833.33 nM -2.3% | 10000 nM 2.25%

CC(C)(C)NC(=O)[C@@H]1C[C@@H]2CCCC[C@@H]2CN1C[C@@H](O)[C@H](Cc1ccccc1)NC(=O)[C@H](CC(N)=O)NC(=O)c1ccc2ccccc2n1 [saquinavir]
inactive: 1 nM -9.33% | 8.33 nM -7.46% | 100 nM -1.46% | 833.33 nM -6.25% | 10000 nM -22%

CCOC(=O)c1ncn2c1CN(C)C(=O)c1cc(F)ccc1-2 [flumazenil]
inactive: 1 nM -5.56% | 8.33 nM -4.56% | 100 nM -4.89% | 833.33 nM -4.65% | 10000 nM -1.96%

CC(C)OC(=O)[C@H](C)N[P@@](=O)(OC[C@H]1O[C@@H](n2ccc(=O)[nH]c2=O)[C@](C)(F)[C@@H]1O)Oc1ccccc1
inactive: 1 nM 2.14% | 8.33 nM -0.76% | 100 nM -2.61% | 833.33 nM -0.19% | 10000 nM 0.32%

CN1C(=O)N(C)C2C1N(C)C(=O)N2C (stereo not given) [mebicar]
inactive: 1 nM -5.8% | 8.33 nM -1.8% | 100 nM -3.06% | 833.33 nM -1.23% | 10000 nM -2.18%

O=C(Nc1cccc(Nc2ncc(Br)c(NCCc3cnc[nH]3)n2)c1)N1CCCC1
inactive: 1 nM -2.91% | 8.33 nM -2.57% | 100 nM -1% | 833.33 nM -2.29% | 10000 nM -4.48%

O=C(O)c1cc(=O)[nH]c(=O)[nH]1 [orotic-acid]
inactive: 1 nM -2.95% | 8.33 nM 1.49% | 100 nM -1% | 833.33 nM 0.78% | 10000 nM 0.21%

Nc1nc(O)c2nc(Br)n([C@@H]3O[C@@H]4COP(=O)(O)O[C@H]4[C@H]3O)c2n1 [8-bromo-cGMP]
inactive: 1 nM 0.61% | 8.33 nM 2.94% | 100 nM 2.06% | 833.33 nM 1.94% | 10000 nM 1.61%

O=C(O)Cc1ccc(OCCNC[C@H](O)c2ccccc2)cc1
inactive: 1 nM 2.57% | 8.33 nM 3.11% | 100 nM 0.37% | 833.33 nM -0.56% | 10000 nM 1.01%

CCCN(CCC)CCc1cccc2c1CC(=O)N2 [ropinirole]
inactive: 1 nM 0.18% | 8.33 nM -0.55% | 100 nM -1.05% | 833.33 nM 2.2% | 10000 nM -0.98%

CCCCCCCCCCCCCCC[C@@H](O)[C@@H](N)CO [safingol]
inactive: 1 nM 3.01% | 8.33 nM 0.67% | 100 nM 1.42% | 833.33 nM 2.02% | 10000 nM -4.84%

C[C@@H](O)[C@@H]1NC(=O)[C@H](CCCCN)NC(=O)[C@@H](Cc2c[nH]c3ccccc23)NC(=O)[C@H](Cc2ccccc2)NC(=O)[C@@H](NC(=O)[C@H](N)Cc2ccccc2)CSSC[C@@H](C(=O)N[C@H](CO)[C@@H](C)O)NC1=O [octreotide]
inactive: 1 nM 2.23% | 8.33 nM -0.63% | 100 nM -1.24% | 833.33 nM 3.26% | 10000 nM -1.58%

O=Cc1cn(Cc2ccc(Cl)cc2)c2ccccc12 [oncrasin-1]
inactive: 1 nM 1.13% | 8.33 nM -1.86% | 100 nM 2.77% | 833.33 nM 2.11% | 10000 nM 2.76%

COc1ccc(-c2nc3cc(C4=NNC(=O)CC4C)ccc3[nH]2)cc1 (stereo not given) [pimobendan]
inactive: 1 nM 2.75% | 8.33 nM -1.84% | 100 nM -1.74% | 833.33 nM -1.51% | 10000 nM -0.67%

CCOc1ccc2nc3cc(N)ccc3c(N)c2c1 [ethacridine-lactate-monohydrate]
inactive: 1 nM -0.84% | 8.33 nM 0.62% | 100 nM 0.77% | 833.33 nM -1.28% | 10000 nM 0.22%

OC(c1ccccc1)(c1ccccc1)C12CC[N+](CCOCc3ccccc3)(CC1)CC2 [umeclidinium]
inactive: 1 nM -0.48% | 8.33 nM 1.77% | 100 nM 0.73% | 833.33 nM 1.46% | 10000 nM 1.64%

CC(C)N(CC[C@H](c1ccccc1)c1cc(CO)ccc1O)C(C)C [5-hydroxymethyl-tolterodine]
inactive: 1 nM -1.98% | 8.33 nM -1.4% | 100 nM -1.82% | 833.33 nM 2.8% | 10000 nM -3.28%

Nc1nc(NC[C@H]2CC[C@H](CNS(=O)(=O)c3cccc4ccccc34)CC2)nc2ccccc12
active: 10000 nM 29.5%
inactive: 1 nM -0.54% | 8.33 nM -0.03% | 100 nM 0.19% | 833.33 nM -0.88%

COc1ccc(C2CC(c3c(O)cc(C)oc3=O)=NCCS2)c(OC)c1 (stereo not given)
inactive: 1 nM 0.21% | 8.33 nM 3.01% | 100 nM -2.07% | 833.33 nM -0.81% | 10000 nM -8.62%

CC1(C)C(=O)NC2=C1C(=O)C(=O)c1ccccc12
inactive: 1 nM 0.25% | 8.33 nM -0.49% | 100 nM -0.78% | 833.33 nM 1.58% | 10000 nM -10.5%

CO[C@H]1O[C@@H]2O[C@@]3(C)CC[C@H]4[C@H](C)CC[C@@H]([C@H]1C)[C@@]24OO3 [artemether]
inactive: 1 nM 7.32% | 8.33 nM 4.82% | 100 nM 2.64% | 833.33 nM -2.72% | 10000 nM 0.52%

CCC(=O)O[C@]1(C(=O)CCl)[C@@H](C)C[C@H]2[C@@H]3C[C@H](F)C4=CC(=O)C=C[C@]4(C)[C@@]3(F)[C@@H](O)C[C@@]21C [halobetasol-propionate]
inactive: 1 nM -3.17% | 8.33 nM -1.89% | 100 nM -2.65% | 833.33 nM 1.32% | 10000 nM 4.68%

O=C(O)C(=O)O.[NH-][C@@H]1CCCC[C@H]1[NH-].[Pt+2] [oxaliplatin]
inactive: 1 nM 1.5% | 8.33 nM 1.96% | 100 nM 10.3% | 833.33 nM -2.36% | 10000 nM 1%

Cc1cccc(C)c1NC(=O)/N=C1\CCCN1C [xilobam]
inactive: 1 nM -1.73% | 8.33 nM -0.97% | 100 nM 1.82% | 833.33 nM -0.83% | 10000 nM 1.68%

CC(C)NCC(O)COc1cccc2[nH]ccc12 (stereo not given) [pindolol]
inactive: 1 nM -3.04% | 8.33 nM 0.875% | 100 nM 0.95% | 833.33 nM -0.725% | 10000 nM -1.61%

CCOC(=O)c1ccc(NC2CCCCC2)c(N)c1 [ferrostatin-1]
inactive: 1 nM 0.05% | 8.33 nM 3.56% | 100 nM 2.61% | 833.33 nM 2.6% | 10000 nM 2.1%

CCS(=O)(=O)Nc1ccc2c(c1)/C(=C(/Nc1ccc(CN3CCCCC3)cc1)c1ccccc1)C(=O)N2 [hesperadin]
inactive: 1 nM 1.74% | 8.33 nM 3.12% | 100 nM 0.27% | 833.33 nM -9.14% | 10000 nM -10.5%
